Holding throughout (experiment): DAPPL (digital affinity profiling via proximity ligation, sequencing); 10 mM Tris-HCl pH 7.5, 50 mM NaCl, 1 mM DTT, 4% glycerol, room temperature, 30 min; GST-TFs on glutathione beads, 16-mer random dsDNA library, 0.1% formaldehyde crosslink after washing; high values mean tight binding
For one assay, the target named is T1, FEV (Homo sapiens, UniProt Q99581 1-238).
T1 sequence: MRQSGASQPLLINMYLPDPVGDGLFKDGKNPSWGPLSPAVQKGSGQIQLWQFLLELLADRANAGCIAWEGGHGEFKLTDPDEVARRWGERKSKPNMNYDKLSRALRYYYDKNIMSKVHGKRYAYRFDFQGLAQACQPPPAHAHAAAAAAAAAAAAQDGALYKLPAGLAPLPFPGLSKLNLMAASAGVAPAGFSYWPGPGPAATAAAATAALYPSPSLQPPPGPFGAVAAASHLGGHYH
Particulars: protein: recombinant; tags: N-terminal GST; dsDNA, one strand shown. In short, it runs like this: (§1)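 Binding signal is defined as a hexamer's read frequency for one factor over its frequency for the tag-only sample. To obtain reads, GST-fused human transcription factors were expressed in yeast, captured on glutathione beads, barcoded with DNA and pooled with that sample. Pools met 200 nmole of a 16-mer random double-stranded DNA library in Tris/NaCl/DTT/glycerol buffer for 30 min at room temperature before washing, 0.1% formaldehyde crosslinking, proximity ligation (BsaI/T4 ligase, 1 h, 37 °C), PCR and Illumina NextSeq500 sequencing.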

Another assay addresses ETV5 (Homo sapiens, UniProt P41161 1-510). The settings on record: protein: recombinant; tags: N-terminal GST; dsDNA, one strand shown. In outline:
as §1

For the next assay, the target named is HSF1 (Homo sapiens, UniProt Q00613 1-529). The settings on record: protein: recombinant; tags: N-terminal GST; chain copies: 3; dsDNA, one strand shown. In short, it runs like this:
as §1

A further assay has as its target T2, SPIC (Homo sapiens, UniProt Q8N5J4 1-248).
T2 sequence: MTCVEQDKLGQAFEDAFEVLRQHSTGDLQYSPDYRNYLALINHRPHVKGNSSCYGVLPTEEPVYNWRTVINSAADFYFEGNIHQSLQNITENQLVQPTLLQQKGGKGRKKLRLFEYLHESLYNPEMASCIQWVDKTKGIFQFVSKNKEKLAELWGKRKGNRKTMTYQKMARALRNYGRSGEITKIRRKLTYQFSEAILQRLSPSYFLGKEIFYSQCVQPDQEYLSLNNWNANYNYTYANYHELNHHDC
Particulars: protein: recombinant; tags: N-terminal GST; dsDNA, one strand shown. In outline:
as §1

Another assay deals with ELF4 (Homo sapiens, UniProt Q99607 1-663). The settings on record: protein: recombinant; tags: N-terminal GST; dsDNA, one strand shown. In short, it runs like this: as §1
The target of the next assay is T3, ELK4 (Homo sapiens, UniProt P28324-2 1-405).
T3 sequence: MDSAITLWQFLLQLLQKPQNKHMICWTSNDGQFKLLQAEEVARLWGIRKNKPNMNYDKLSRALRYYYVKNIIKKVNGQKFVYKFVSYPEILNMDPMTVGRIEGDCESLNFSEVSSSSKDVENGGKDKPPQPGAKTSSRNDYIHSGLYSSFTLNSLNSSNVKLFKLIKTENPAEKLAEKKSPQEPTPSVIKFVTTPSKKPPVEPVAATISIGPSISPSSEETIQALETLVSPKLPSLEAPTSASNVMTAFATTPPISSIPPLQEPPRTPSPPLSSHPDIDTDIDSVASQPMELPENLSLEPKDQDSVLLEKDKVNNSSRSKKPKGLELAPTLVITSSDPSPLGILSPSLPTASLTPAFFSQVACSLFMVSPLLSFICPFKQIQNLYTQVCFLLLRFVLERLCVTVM
The settings on record: protein: recombinant; tags: N-terminal GST; dsDNA, one strand shown. In short, it runs like this:
as §1

Another assay has as its target T4, ETV2 (Homo sapiens, UniProt O00321 1-342).
T4 sequence: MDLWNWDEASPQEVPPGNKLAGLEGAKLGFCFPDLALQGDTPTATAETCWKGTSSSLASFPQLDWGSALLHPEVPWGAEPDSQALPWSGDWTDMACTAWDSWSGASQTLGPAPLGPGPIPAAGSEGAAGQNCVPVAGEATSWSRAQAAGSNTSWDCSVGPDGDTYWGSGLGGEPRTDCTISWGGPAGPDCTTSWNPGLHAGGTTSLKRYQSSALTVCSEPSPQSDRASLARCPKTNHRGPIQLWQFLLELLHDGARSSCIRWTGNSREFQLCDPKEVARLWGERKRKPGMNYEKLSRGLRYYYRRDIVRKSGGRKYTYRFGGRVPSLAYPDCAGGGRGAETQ
Particulars: protein: recombinant; tags: N-terminal GST; dsDNA, one strand shown. In short, it runs like this: as §1

The target of a further assay is T5, ELF3 (Homo sapiens, UniProt P78545 1-371).
T5 sequence: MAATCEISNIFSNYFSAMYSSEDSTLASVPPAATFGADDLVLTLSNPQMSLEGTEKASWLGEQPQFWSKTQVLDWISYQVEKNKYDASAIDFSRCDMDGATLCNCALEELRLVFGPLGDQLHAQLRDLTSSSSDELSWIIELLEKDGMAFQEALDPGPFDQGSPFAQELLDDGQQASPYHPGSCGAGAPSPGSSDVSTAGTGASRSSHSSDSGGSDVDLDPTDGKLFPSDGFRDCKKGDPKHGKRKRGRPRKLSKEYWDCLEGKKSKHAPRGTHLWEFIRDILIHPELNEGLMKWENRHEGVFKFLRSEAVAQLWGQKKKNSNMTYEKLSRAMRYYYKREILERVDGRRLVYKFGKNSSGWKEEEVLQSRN
Particulars: protein: recombinant; tags: N-terminal GST; dsDNA, one strand shown. In short, it runs like this: as §1

A further assay addresses CRX (Homo sapiens, UniProt O43186 1-299). The settings on record: protein: recombinant; tags: N-terminal GST; dsDNA, one strand shown. In outline: as §1
For a further assay, the target named is ETV1 (Homo sapiens, UniProt P50549 1-477). The settings on record: protein: recombinant; tags: N-terminal GST; dsDNA, one strand shown. In outline:
as §1

The target in another assay is T6, ERF (Homo sapiens, UniProt P50548 1-548).
T6 sequence: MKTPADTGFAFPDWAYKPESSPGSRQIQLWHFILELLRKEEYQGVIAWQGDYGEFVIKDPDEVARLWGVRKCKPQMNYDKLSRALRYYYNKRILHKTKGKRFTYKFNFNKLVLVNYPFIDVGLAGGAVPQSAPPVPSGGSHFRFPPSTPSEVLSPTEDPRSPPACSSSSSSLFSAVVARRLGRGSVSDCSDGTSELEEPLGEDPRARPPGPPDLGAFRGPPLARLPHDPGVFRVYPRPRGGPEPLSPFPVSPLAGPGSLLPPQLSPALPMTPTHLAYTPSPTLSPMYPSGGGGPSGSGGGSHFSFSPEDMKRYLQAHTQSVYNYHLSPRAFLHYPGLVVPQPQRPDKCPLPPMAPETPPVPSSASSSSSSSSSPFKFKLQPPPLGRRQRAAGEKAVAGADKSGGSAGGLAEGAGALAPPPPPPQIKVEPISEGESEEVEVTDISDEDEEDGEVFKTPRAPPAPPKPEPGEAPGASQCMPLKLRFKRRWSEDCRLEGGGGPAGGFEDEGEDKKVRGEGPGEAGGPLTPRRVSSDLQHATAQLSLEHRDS
Particulars: protein: recombinant; tags: N-terminal GST; dsDNA, one strand shown. In outline: as §1

In a further assay the target is T7, ETV3L (Homo sapiens, UniProt Q6ZN32 1-361).
T7 sequence: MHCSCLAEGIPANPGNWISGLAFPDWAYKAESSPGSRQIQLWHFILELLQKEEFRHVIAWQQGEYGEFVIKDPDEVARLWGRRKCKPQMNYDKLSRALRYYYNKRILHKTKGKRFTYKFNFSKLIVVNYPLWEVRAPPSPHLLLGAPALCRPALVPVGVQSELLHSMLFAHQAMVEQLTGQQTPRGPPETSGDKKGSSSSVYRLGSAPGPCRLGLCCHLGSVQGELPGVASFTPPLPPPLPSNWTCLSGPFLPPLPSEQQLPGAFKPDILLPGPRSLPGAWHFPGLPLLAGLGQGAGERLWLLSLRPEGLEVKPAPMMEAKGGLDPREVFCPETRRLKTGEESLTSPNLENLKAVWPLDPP
Particulars: protein: recombinant; tags: N-terminal GST; dsDNA, one strand shown. In outline: as §1

In a further assay the target is T8, ETS2 (Homo sapiens, UniProt P15036 1-469).
T8 sequence: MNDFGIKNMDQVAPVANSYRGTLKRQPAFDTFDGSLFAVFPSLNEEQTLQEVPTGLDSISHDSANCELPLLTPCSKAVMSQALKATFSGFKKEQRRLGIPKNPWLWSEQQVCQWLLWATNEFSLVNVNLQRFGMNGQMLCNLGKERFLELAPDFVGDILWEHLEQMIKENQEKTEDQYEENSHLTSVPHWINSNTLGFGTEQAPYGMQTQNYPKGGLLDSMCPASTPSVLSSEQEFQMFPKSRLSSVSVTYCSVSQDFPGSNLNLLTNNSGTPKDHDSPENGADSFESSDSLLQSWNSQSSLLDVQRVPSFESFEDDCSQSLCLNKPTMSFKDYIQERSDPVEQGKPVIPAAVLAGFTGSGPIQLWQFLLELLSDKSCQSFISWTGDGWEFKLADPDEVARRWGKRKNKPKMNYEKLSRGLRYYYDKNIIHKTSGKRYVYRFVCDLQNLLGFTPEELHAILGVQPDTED
The settings on record: protein: recombinant; tags: N-terminal GST; dsDNA, one strand shown. In outline:
as §1

In the next assay the target is T9, SPDEF (Homo sapiens, UniProt O95238 1-335).
T9 sequence: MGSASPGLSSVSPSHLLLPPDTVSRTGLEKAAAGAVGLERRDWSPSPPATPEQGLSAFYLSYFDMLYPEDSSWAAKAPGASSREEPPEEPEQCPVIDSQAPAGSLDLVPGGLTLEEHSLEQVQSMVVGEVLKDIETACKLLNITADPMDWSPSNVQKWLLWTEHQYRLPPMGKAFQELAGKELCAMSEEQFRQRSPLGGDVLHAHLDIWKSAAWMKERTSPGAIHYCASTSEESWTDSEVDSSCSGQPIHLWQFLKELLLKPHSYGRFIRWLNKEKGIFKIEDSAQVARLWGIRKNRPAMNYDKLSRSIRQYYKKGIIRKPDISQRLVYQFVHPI
The settings on record: protein: recombinant; tags: N-terminal GST; dsDNA, one strand shown. In outline:
as §1

The next assay addresses T10, ETV7 (Homo sapiens, UniProt Q9Y603 1-341).
T10 sequence: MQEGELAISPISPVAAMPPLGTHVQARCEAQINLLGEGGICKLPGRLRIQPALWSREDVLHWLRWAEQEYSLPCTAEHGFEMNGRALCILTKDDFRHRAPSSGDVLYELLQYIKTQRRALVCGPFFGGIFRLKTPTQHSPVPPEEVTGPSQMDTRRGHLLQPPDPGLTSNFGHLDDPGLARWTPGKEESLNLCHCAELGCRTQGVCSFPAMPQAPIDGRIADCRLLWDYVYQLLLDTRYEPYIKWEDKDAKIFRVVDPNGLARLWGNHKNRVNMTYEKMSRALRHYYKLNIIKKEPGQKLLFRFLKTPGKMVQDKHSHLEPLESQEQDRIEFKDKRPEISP
Particulars: protein: recombinant; tags: N-terminal GST; dsDNA, one strand shown. In outline:
as §1

The next assay addresses T11, ELF5 (Homo sapiens, UniProt Q9UKW6-2 1-255).
T11 sequence: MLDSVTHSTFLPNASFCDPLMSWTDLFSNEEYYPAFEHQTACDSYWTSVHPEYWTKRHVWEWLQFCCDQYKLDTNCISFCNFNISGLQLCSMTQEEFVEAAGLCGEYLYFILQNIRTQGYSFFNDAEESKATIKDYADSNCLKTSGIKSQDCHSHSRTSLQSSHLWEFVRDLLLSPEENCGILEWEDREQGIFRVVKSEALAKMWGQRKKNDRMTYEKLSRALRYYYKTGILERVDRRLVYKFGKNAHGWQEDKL
Particulars: protein: recombinant; tags: N-terminal GST; dsDNA, one strand shown. In outline: as §1

The target of a further assay is T12, ETV3 (Homo sapiens, UniProt P41162-2 1-143).
T12 sequence: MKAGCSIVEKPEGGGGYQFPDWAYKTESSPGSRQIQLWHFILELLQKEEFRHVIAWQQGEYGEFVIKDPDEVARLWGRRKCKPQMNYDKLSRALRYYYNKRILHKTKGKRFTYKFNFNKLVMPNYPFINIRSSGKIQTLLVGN
The settings on record: protein: recombinant; tags: N-terminal GST; dsDNA, one strand shown. In short, it runs like this: as §1

The target of another assay is ETV6 (Homo sapiens, UniProt P41212 1-452). The settings on record: protein: recombinant; tags: N-terminal GST; dsDNA, one strand shown. In outline:
as §1

Chain of ELF4 (Q99607 whole entry): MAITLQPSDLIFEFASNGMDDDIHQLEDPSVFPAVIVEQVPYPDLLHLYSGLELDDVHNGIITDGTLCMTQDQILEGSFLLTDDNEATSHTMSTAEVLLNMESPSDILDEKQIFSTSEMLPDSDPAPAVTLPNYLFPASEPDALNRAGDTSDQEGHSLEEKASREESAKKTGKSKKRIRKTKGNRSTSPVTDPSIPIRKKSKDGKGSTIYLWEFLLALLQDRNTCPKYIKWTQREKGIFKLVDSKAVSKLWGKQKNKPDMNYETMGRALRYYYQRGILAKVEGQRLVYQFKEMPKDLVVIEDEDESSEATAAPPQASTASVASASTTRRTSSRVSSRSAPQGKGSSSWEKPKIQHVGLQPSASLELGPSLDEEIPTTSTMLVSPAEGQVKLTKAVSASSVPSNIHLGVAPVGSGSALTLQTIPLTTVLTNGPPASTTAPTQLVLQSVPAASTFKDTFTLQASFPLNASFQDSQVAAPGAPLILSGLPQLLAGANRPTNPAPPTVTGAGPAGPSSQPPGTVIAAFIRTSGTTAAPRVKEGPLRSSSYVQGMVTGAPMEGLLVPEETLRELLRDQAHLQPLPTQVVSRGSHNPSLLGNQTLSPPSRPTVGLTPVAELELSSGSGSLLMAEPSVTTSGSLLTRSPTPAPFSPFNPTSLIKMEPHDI
Chain of ETV6 (P41212 whole entry): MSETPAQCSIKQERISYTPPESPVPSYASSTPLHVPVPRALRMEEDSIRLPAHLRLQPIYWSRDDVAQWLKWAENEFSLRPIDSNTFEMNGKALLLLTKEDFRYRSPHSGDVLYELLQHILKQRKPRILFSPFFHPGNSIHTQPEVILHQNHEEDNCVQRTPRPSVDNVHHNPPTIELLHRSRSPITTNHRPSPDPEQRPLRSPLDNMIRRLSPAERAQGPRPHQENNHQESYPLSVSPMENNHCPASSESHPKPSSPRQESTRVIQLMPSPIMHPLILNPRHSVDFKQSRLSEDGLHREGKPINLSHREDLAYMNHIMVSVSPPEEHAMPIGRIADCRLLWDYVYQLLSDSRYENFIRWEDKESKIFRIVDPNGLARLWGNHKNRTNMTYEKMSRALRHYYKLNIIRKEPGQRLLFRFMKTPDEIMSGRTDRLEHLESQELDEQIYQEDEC
Chain of HSF1 (Q00613 whole entry): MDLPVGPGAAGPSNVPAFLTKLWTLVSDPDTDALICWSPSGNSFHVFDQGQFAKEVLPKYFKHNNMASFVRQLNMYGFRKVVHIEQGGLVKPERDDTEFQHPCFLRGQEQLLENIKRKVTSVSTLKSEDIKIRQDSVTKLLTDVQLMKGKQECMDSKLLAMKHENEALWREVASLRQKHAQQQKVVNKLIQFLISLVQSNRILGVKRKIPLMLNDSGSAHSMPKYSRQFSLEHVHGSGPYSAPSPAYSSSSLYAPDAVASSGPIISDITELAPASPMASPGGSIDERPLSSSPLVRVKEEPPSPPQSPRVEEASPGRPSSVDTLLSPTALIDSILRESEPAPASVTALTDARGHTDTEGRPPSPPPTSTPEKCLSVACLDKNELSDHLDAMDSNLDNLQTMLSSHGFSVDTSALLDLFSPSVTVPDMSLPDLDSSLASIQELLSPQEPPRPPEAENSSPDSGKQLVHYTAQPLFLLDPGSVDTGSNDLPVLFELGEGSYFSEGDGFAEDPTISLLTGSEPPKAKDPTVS
Chain of ETV1 (P50549 whole entry): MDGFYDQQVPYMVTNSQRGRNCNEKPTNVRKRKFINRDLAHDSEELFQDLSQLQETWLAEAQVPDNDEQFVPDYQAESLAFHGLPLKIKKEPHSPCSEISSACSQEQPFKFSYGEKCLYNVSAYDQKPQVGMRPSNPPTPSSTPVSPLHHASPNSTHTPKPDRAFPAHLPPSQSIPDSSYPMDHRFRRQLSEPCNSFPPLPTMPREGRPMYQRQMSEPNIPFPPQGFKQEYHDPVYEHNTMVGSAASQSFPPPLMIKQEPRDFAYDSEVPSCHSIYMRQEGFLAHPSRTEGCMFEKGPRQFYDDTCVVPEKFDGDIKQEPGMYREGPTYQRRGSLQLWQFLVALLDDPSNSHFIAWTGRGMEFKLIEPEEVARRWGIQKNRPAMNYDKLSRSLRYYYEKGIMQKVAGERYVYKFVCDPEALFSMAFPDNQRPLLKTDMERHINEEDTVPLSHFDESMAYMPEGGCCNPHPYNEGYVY
Chain of ETV5 (P41161 whole entry): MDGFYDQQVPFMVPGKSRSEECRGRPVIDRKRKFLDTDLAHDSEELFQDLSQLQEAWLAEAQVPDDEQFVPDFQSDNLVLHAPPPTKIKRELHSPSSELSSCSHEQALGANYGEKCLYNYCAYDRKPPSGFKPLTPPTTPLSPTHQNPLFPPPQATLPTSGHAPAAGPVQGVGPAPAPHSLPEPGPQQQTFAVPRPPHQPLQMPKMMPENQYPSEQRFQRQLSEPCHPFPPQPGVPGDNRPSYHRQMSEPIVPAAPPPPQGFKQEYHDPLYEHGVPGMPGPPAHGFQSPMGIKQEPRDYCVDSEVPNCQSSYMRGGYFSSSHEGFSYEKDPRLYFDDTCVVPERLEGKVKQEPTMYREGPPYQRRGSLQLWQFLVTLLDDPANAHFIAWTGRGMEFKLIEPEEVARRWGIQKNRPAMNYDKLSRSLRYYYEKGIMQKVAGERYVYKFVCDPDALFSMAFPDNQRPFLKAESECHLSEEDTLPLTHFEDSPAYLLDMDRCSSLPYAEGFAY
Chain of CRX (O43186 whole entry): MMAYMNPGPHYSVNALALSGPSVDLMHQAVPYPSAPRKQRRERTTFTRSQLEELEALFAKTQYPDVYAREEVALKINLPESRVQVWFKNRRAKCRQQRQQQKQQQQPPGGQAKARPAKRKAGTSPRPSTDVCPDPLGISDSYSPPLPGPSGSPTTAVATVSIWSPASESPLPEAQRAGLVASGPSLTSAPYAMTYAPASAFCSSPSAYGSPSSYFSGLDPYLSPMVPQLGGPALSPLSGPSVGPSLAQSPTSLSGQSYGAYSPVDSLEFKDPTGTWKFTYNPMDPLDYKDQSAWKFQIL

Consider CTCTCG, for which the binding signal in the assay with FEV is 1.3 fold enrichment (6-mer frequency, TF over GST control); in the assay with ETV5, 1.32 fold enrichment (6-mer frequency, TF over GST control); with HSF1 it was 1.99 fold enrichment (6-mer frequency, TF over GST control); with SPIC it was 1.3 fold enrichment (6-mer frequency, TF over GST control); in the assay with ELF4 it was 1.45 fold enrichment (6-mer frequency, TF over GST control); with ELK4, 1.41 fold enrichment (6-mer frequency, TF over GST control). Moreover, the binding signal with ETV2 was 1.73 fold enrichment (6-mer frequency, TF over GST control); in the assay with ELF3, 1.65 fold enrichment (6-mer frequency, TF over GST control); with CRX it was 1.32 fold enrichment (6-mer frequency, TF over GST control); with ETV1 it was 1.47 fold enrichment (6-mer frequency, TF over GST control); with ERF, 1.36 fold enrichment (6-mer frequency, TF over GST control); in the assay with ETV3L it was 1.42 fold enrichment (6-mer frequency, TF over GST control). Moreover, the binding signal is 1.4 fold enrichment (6-mer frequency, TF over GST control) in the assay with ETS2; 1.16 fold enrichment (6-mer frequency, TF over GST control) with SPDEF; 1.25 fold enrichment (6-mer frequency, TF over GST control) in the assay with ETV7; 1.34 fold enrichment (6-mer frequency, TF over GST control) in the assay with ELF5; 1.35 fold enrichment (6-mer frequency, TF over GST control) with ETV3; 1.31 fold enrichment (6-mer frequency, TF over GST control) in the assay with ETV6.

The values are drawn from article PMC7862700, “An all-to-all approach to the identification of sequence-specific readers for epigenetic DNA modifications on cytosine”.
